{
  "source": "PubChem BioAssay AID1224862",
  "about": "(National Center for Advancing Translational Sciences (NCATS), 2016)",
  "note": "Results filed as inconclusive are left out. Unmarked numbers belong to inactive results. Activity calls are given as the source filed them. Calls come from the whole dose curve; as a rule, active = well fitted cell-killing curve with a large enough effect; inconclusive = small, poorly fitted or top-dose-only effect, or effect the other way; inactive = flat fitted curve, though single readings scatter.",
  "data": [
    {"assay": "Compound cytotoxicity measured by an ATP content assay as a counter-screen for lead compounds in human astrocytoma cell line (SNB-19)", "conditions": "SNB-19 astrocytoma viability, ATP luminescence; series mostly up to 46.1 µM; activity change, negative = cytotoxicity: at the top concentration", "procedure,_shortened": "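Cell viability was measured as ATP content by luminescence in SNB-19 astrocytoma cells in RPMI 1640 with 10% FBS. Compounds were incubated for set times such as 6, 24 or 72 h, and cytotoxicity was expressed as percent inhibition.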", "values": [
      {"compound": "O[C@@H](COc1cccc2ncccc12)CN1CCN(C2c3ccccc3[C@@H]3[C@H](c4ccccc42)C3(F)F)CC1", "note": "(some centres not stated)", "activity change, negative = cytotoxicity": "2.37%"},
      {"compound": "CCC(C)SSc1ncc[nH]1", "note": "(configuration not stated)", "activity change, negative = cytotoxicity": "-19.8%"},
      {"compound": "CNC(=O)c1ccccc1Sc1ccc2c(/C=C/c3ccccn3)n[nH]c2c1", "Potency": "10.9 µM (active)"},
      {"compound": "CNC1[C@H](O)C(O[C@@H]2C(O)C(O[C@H]3O[C@H]([C@@H](C)NC)CC[C@H]3N)[C@@H](N)C[C@H]2N)OC[C@]1(C)O", "note": "(some centres not stated)", "activity change, negative = cytotoxicity": "27.5%"},
      {"compound": "NC(N)=NN=C(/C=C/c1ccc([N+](=O)[O-])o1)/C=C/c1ccc([N+](=O)[O-])o1", "Potency": "17.3 µM (active)"},
      {"compound": "CS(=O)(=O)c1ccc(-c2cn3ccccc3n2)cc1", "Potency": "12.3 µM (active)"},
      {"compound": "Nc1nc2ccc([N+](=O)[O-])cc2s1", "activity change, negative = cytotoxicity": "14.7% [at 88.3 µM]"},
      {"compound": "CCOCCOC(=O)/C=C/c1ccc(OC)cc1", "activity change, negative = cytotoxicity": "15.8%"},
      {"compound": "O=C(Nc1ncc([N+](=O)[O-])s1)c1cccs1", "activity change, negative = cytotoxicity": "-14.7%"},
      {"compound": "CC1(C)Cc2c(sc(NC(=S)NC(=O)c3ccccc3)c2C(=O)O)CO1", "activity change, negative = cytotoxicity": "10.2%"},
      {"compound": "O=C(/C=C/c1ccccc1)NCCO", "activity change, negative = cytotoxicity": "9.32%"},
      {"compound": "O=C(CS)Nc1ccccc1", "activity change, negative = cytotoxicity": "31.3%"},
      {"compound": "CC(=NNC(=S)N1CCC1)c1ccccn1", "activity change, negative = cytotoxicity": "10.5%"},
      {"compound": "CC[C@@]1(O)C[C@H](O[C@H]2C[C@H](N(C)C)[C@H](O[C@H]3C[C@H](O)[C@H](O[C@H]4CCC(=O)[C@H](C)O4)[C@H](C)O3)[C@H](C)O2)c2c(cc3c(c2O)C(=O)c2c(O)cccc2C3=O)[C@@H]1C(=O)OC", "activity change, negative = cytotoxicity": "-16.8%"},
      {"compound": "Cc1ccc(O)c(N=Nc2ccccc2)n1", "Potency": "7.74 µM (active)"},
      {"compound": "C=CCCCCCCCCC(=O)O", "activity change, negative = cytotoxicity": "-4.48%"},
      {"compound": "Nc1ncnc2c1ncn2[C@@H]1O[C@@H](CO)[C@H](O)[C@H]1O", "activity change, negative = cytotoxicity": "-8.91% [at 23.8 µM]"},
      {"compound": "Cc1[nH]c(C=C2C(=O)Nc3ccccc32)c(C)c1CCC(=O)O", "activity change, negative = cytotoxicity": "3.28%"},
      {"compound": "O=C(O)c1ccccc1Nc1cccc(C(F)(F)F)c1", "activity change, negative = cytotoxicity": "-21.9%"},
      {"compound": "COCCn1c2c([n+](Cc3cnccn3)c1C)C(=O)c1ccccc1C2=O", "Potency": "0.0155 µM (active)"},
      {"compound": "Cc1cccc(/C=C/c2ccccc2)n1", "activity change, negative = cytotoxicity": "-22.7%"},
      {"compound": "O=C(Nc1cc2cc[nH]c2cn1)c1ccccc1", "Potency": "0.388 µM (active)"},
      {"compound": "Cc1oncc1C(=O)Nc1ccc(C(F)(F)F)cc1", "activity change, negative = cytotoxicity": "9.65%"},
      {"compound": "O=C(Nc1ccc(C(=O)O)c(O)c1)c1ccccc1", "activity change, negative = cytotoxicity": "4.12%"},
      {"compound": "CCCCCCCC/C=C/C(=O)O", "activity change, negative = cytotoxicity": "28.3%"},
      {"compound": "CCCS(=O)c1ccc2nc(NC(=O)OC)[nH]c2c1", "note": "(configuration not stated)", "activity change, negative = cytotoxicity": "16.2%"},
      {"compound": "CCOC1OC(=O)C[C@H]1NC(=O)[C@@H]1CCCN1C(=O)[C@@H](NC(=O)c1ccc(N)c(Cl)c1)C(C)(C)C", "note": "(some centres not stated)", "activity change, negative = cytotoxicity": "7.25%"},
      {"compound": "COc1ccc(CC2=NN3C([C@@H](CCc4ccccc4)[C@@H](C)O)=NC(C)C3C(=O)N2)cc1OC", "note": "(some centres not stated)", "activity change, negative = cytotoxicity": "10.1%"},
      {"compound": "CN1CCN(c2cc3c(nn2)Oc2ccccc2N3C)CC1", "activity change, negative = cytotoxicity": "14.2% [at 23.8 µM]"},
      {"compound": "CC=CC[C@@H](C)C(=O)[C@H]1C(=O)N[C@@H](C(C)C)C(=O)N(C)CC(=O)N(C)[C@@H](CC(C)C)C(=O)N[C@@H](C(C)C)C(=O)N(C)[C@@H](CC(C)C)C(=O)N[C@@H](C)C(=O)N[C@H](C)C(=O)N(C)[C@@H](CC(C)C)C(=O)N(C)[C@@H](CC(C)C)C(=O)N(C)[C@@H](C(C)C)C(=O)N1C", "activity change, negative = cytotoxicity": "-12.1%"},
      {"compound": "Cc1c(NC(=O)c2ccc(C(C)(C)C)cc2)cccc1-c1cn(C)c(=O)c(Nc2ccc(C(=O)N3CCOCC3)cc2)n1", "activity change, negative = cytotoxicity": "-5.55%"},
      {"compound": "CC(C)c1ccc2oc3nc(N)c(C(=O)O)cc3c(=O)c2c1", "Potency": "1.55 µM (active)"},
      {"compound": "CC(C(=O)O)c1ccc(-c2ccccc2)c(F)c1", "note": "(configuration not stated)", "activity change, negative = cytotoxicity": "12.2%"},
      {"compound": "CO[C@H]1C(=O)[C@]2(C)[C@@H](OC)C[C@H]3OC[C@@]3(OC(C)=O)[C@H]2[C@H](OC(=O)c2ccccc2)[C@]2(O)C[C@H](OC(=O)[C@H](O)[C@@H](NC(=O)OC(C)(C)C)c3ccccc3)C(C)=C1C2(C)C", "activity change, negative = cytotoxicity": "8.56%"},
      {"compound": "C[C@@H](N)c1ccc(C(=O)Nc2ccnc3[nH]ccc23)cc1", "activity change, negative = cytotoxicity": "10.8%"},
      {"compound": "CCN1/C(=C/C=C/c2sc3ccccc3[n+]2CC)Sc2ccccc21", "activity change, negative = cytotoxicity": "-29.8% [at 23.8 µM]"},
      {"compound": "Cc1ccc(C(=O)c2ccc(CC(=O)O)n2C)cc1", "activity change, negative = cytotoxicity": "14.3%"}
    ]}
  ]
}
